Measurements as given in PubChem BioAssay.
Values without a mark were called inactive. Active and inactive are the calls of the source. No rule for the calls is given here.

test system: Botulinum neurotoxin type F light chain protease (Clostridium botulinum); test: Botulinum neurotoxin type F light chain protease inhibition, multiplex microsphere flow cytometry, validation set (AID 588459); conditions: multiplex microsphere protease substrate cleavage assay, at 10 µM, stronger effect = higher value

| Structure (SMILES) | inhibition |
| --- | --- |
| CC(=Nc1ccccc1)C1=C(O)CCCC1=O | -3.4% |
| CCC(=O)Oc1ccc(/C(CC)=C(\CC)c2ccc(OC(=O)CC)cc2)cc1 | -2% |
| COc1ccc(CN2CCC(=O)NC2=O)cc1 | -2.3% |
| OC[C@H]1O[C@@H](n2cnc3c(NC4CCCC4)ncnc32)[C@H](O)[C@@H]1O | -1.4% |
| COc1ccc(OC)c(-n2c(Cn3c(-c4ccccn4)nc4ccccc43)n[nH]c2=S)c1 | -3.4% |
| Cc1ccc2[nH]c3c(c2c1)CN(C(=O)CN1CCSCC1)CC3 | 61.5% (active) |
| O=C(c1ccc(Cl)cc1)C1CCCN(Cc2ccc(Oc3ncccn3)cc2)C1 (centres undefined) | 2.2% |
| CN(C)C(=O)C12CCC(C)(c3nc4ccccc4nc31)C2(C)C (centres undefined) | -1.3% |
| C#CCN1C(=O)C(O)(CC(=O)c2ccc(OC)c(OC)c2)c2ccccc21 (centres undefined) | 2.3% |
| Cc1ccc(S(=O)(=O)Nc2ccc(S(=O)(=O)Nc3cc(C)nc(C)n3)cc2)cc1 | -1.8% |
| O=P(c1ccccc1)(c1ccccc1)c1nc(-c2ccc(Cl)cc2)oc1N1CCOCC1 | -1% |
| CC1(C)CC(C(CC(=O)N2CCCC2)Cc2ccccc2)CCO1 (centres undefined) | -0.7% |
| CC12CN3CC(C)(CN(C1)C3c1ccc(Br)cc1O)C2 (centres undefined) | -1.8% |
| Cc1nc2sccn2c(=O)c1CCN1CCC(=C(c2ccc(F)cc2)c2ccc(F)cc2)CC1 | -6% |
| CC(=O)OC(CC(=O)O)C[N+](C)(C)C (centres undefined) | 3.4% |
| Cc1ccc(S(=O)(=O)NC(=O)Nc2cc(C)ccc2F)cc1 | 3% |
| CCOC(=O)Cc1c(C)nc(N)[nH]c1=O | 2.8% |
| CCN(CC)C(=O)c1ccc(O)c(OC)c1 | -2.8% |
| CC(=O)C1=C(Nc2ccc(C)cc2)CC(C)(O)C(C(C)=O)C1c1ccco1 (centres undefined) | 1% |
| O=C(CS(=O)(=O)Cc1ccccc1)NCc1ccc2c(c1)OCO2 | 1.6% |

| Structure (SMILES) | inhibition |
| --- | --- |
| COc1ccc(C(=O)[C@H]2[C@H]3C(=O)N(c4ccccc4)C(=O)[C@H]3C3C=CC=NN32)cc1 (some centres undefined) | 1.9% |
| CCN(CC)CCNC(=O)c1cc(Cl)c(N)cc1OC | -1.3% |
| Nc1ccn([C@@H]2O[C@H](CO)[C@@H](O)[C@@H]2O)c(=O)n1 | -1.4% |
| CCCCN1C[C@H](O)[C@@H](O)[C@H](O)[C@H]1CO | 1.9% |
| O=C(c1ccc(O)cc1)c1ccc(O)cc1O | -0.9% |
| COc1ccc(CNCCC(c2ccc(F)cc2)c2ccc(OC(C)C)cc2)cc1OC (centres undefined) | -0.6% |
| C[C@@H]1C[C@H]2[C@@H]3C[C@H](F)C4=CC(=O)C=C[C@]4(C)[C@@]3(F)[C@@H](O)C[C@]2(C)[C@@]1(O)C(=O)COC(=O)C(C)(C)C | -2.6% |
| CC12CN3CC(C)(CN(C1)C3c1ccc([N+](=O)[O-])o1)C2 (centres undefined) | -3.2% |
| COc1cc(/C=C/C(=O)O)cc(S(=O)(=O)NCCCO)c1OC | 1.9% |
| CC(C)CN1CCN(Cc2ccc3ncccc3c2)CC1CCO (centres undefined) | -0.3% |
| CC(C)[C@H](NC(=O)[C@@H]1CSCN1C(=O)OC(C)(C)C)C(=O)NCC1CCC(C(=O)O)CC1 (some centres undefined) | -1.3% |
| Cc1cnc(C(=O)NCCc2ccc(S(=O)(=O)NC(=O)NC3CCCCC3)cc2)cn1 | 0.7% |
| C=CCNc1nc2c(c(=O)n(C)c(=O)n2C)n1CC(=C)C | 3.1% |
| CC(=O)C1=C(NC(=O)c2ccc(C(F)(F)F)cc2)C[C@@H]2[C@H]1C2(C)C | 2% |
| CC(C)COCC1CC2(CC(C)(c3csc(N)n3)OC2=O)C(=O)O1 (centres undefined) | -3.2% |
| CCN1CCN(C(=O)N[C@@H](C(=O)N[C@@H]2C(=O)N3[C@@H]2SC(C)(C)[C@@H]3C(=O)O)c2ccccc2)C(=O)C1=O | -1.5% |
| COc1ccc2cc(C(=O)Nc3ccc(S(N)(=O)=O)cc3)sc(=O)c2c1OC | 4.2% |
| N=C(N)c1ccc(OCCCCCOc2ccc(C(=N)N)cc2)cc1 | 0.7% |
| COc1ccc(/C=C/C(=O)NC(=S)NN2CCCCC2c2cccnc2)cc1 (centres undefined) | 3.7% |
